Screening data deposited in PubChem by SRMLSC.
NADH enzymes: blocks coupling enzymes of NAD/NADH assays. coupled PK/LDH NADH assays, four targets. IC50, µM (series often up to 10 µM), inactives show at the highest dose inhibition. 65,000 tested, 0.02% active. AID 774;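 active = single-dose screening hits from any of four coupled enzyme assays that gave an IC50 when retested across doses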;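 note: the DPM-DC format reads NADH fluorescence rather than 340 nm absorbance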
A340 absorber: compounds absorbing at 340 nm; AID 708; fold change at 10 µM; compound absorbance at 340 nm, fold over control; 65,000 tested, under 10 active;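 active = at 10 µM dose, initial 340 nm absorbance at least 2 fold that of control wells; inactive = change under 2 fold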;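 note: initial absorbance extrapolated from kinetic A340 decline of NADH oxidation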
Fluor 339 460: intrinsic fluorescence of library compounds, ex339/em460 – biochemical, MLSMR library, data from DPM-DC assay, artefact control, profiling panel; compound autofluorescence, ex339/em460 nm, NADH buffer; hits give high values; 1 = no-compound wells, NADH background; fluorescence fold increase at 10 µM; 65,000 tested, 5.5% active;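 active = at 10 µM, mean starting fluorescence two-fold or more over control wells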;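 note: signal is the first read of a kinetic run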
DPM-DC inhibit: S. pneumoniae DPM-DC inhibition | AID 556 | calls only at 10 µM | purified DPM-DC, PK/LDH coupled NADH fluorescence | 65,000 tested, 0.49% active;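 active = the 320 compounds with the highest percent inhibition in the single-dose primary screen, excluding strongly autofluorescent ones, cut at about 32% in these data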;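 note: kinetic rate of NADH fluorescence loss reporting ADP formed by the decarboxylase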
Spn PMK inh: inhibitors of Streptococcus pneumoniae phosphomevalonate kinase. AID 539. inhibition, % at 10 µM. 65,000 tested, 0.49% active. purified PMK, PK/LDH-coupled NADH absorbance 340 nm;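 active = top-ranked compounds by inhibition in the single 10 µM screen, taking a fixed number of the strongest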;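 note: 0% = full reaction with DMSO carrier and 100% = background rate without enzyme reaction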
MK inhibit: inhibitors of Streptococcus pneumoniae mevalonate kinase; purified MK, PK/LDH-coupled NADH absorbance 340 nm; inhibition, % at 10 µM; 65,000 tested, 0.48% active; AID 555;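 active = ranked among the strongest by inhibition in the single 10 µM screen, a fixed top-ranked set picked for dose follow-up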
* marks the source's active call; other numbers are inactive results; i = inactive; x = no result shown; + = active, no number. This is a sample that favours compounds with a hit; in the whole collection about 6.8% have one here.

SMILES | NADH enzymes | A340 absorber | Fluor 339 460 | DPM-DC inhibit | Spn PMK inh | MK inhibit
CN1CCc2c(C#N)c(N3CCCCC3)nc(N3CCOCC3)c2C1 | 6% | 1.1 | 1.6 | i | 1 | 4
N#Cc1c(NCCCO)nc(NCc2ccccc2)c2c1CCN(Cc1ccccc1)C2 | 23% | 1 | 2.4* | + | 17 | 13
O=C(COC(=O)CCC(=O)Nc1nccs1)NCc1ccco1 | 10% | 0.99 | 1.1 | i | 15 | 14
CCOC(=O)c1cc2c(=O)n3ccccc3nc2n(Cc2ccccc2Cl)c1=N | 1% | 1 | 2.3* | x | 1 | 0
COCCOc1ccc(C(F)(F)F)cc1Nc1nc2ccccc2o1 | 2% | 1 | 1.2 | i | 5 | 0
CCC(=O)Oc1ccc2c(C)c(Cl)c(=O)oc2c1 | 1% | 1.1 | 2.2* | x | 0 | 1
CC(=O)Nc1cccc(NC(=O)CSc2nnnn2Cc2ccccc2)c1 | 35% | 0.97 | 0.41 | + | 7 | x
NC(=O)c1cc2ccc(O)cc2oc1=NCc1ccccc1 | 10% | 1 | 4.6* | x | 19 | 0
COC(=O)c1cc(COc2ccc3ccc(=O)oc3c2)c(C)o1 | 5% | 1.1 | 2.1* | x | 0 | 10
Cc1ccc(Cn2c(=N)c(C(=O)NCc3ccco3)cc3c(=O)n4ccccc4nc32)cc1 | 6% | 1 | 1.9 | i | 17 | 0
CC(C)CNC(=O)c1cccc(NC(=O)c2ccc(NC(=O)c3ccco3)cc2)c1 | 2% | 1 | 1.1 | i | 0 | 6
CN(CCc1ccccn1)C(=O)Nc1ccc(F)cc1 | 8% | 1.1 | 1 | i | 17 | 8
CC(=O)N(Cc1ccc2c(c1)OCO2)C1CC(=O)N(CCc2ccccc2)C1=O (configuration not stated) | 0% | 1 | 1.1 | i | 0 | 0
Cn1cccc1Cc1nnc(SCC(=O)NCc2ccc(F)cc2)n1-c1ccc(F)cc1 | 10% | 1 | 1.1 | i | 17 | +
C=CCn1c(N)c(C(=O)NCC2CCCO2)c2nc3ccccc3nc21 (configuration not stated) | 8% | 1 | 3.8* | x | 7 | 9
CCOC(=O)c1c(NC(=O)c2cc(C3CC3)on2)sc(C(C)=O)c1C | 0% | 1.1 | 1.2 | i | 0 | 0
Cc1sc2ncn(CC(=O)NCCCC(=O)N3CCN(c4ncccn4)CC3)c(=O)c2c1C | 4% | 0.99 | 1.3 | i | 8 | 4
COC1(c2cc(-c3ccccc3)nc(N)n2)CCCCC1 | 2% | 0.99 | 1.3 | i | 2 | 4
Cc1ccc(/C=C/C2=Cc3c(sc(NC(=O)CSc4n[nH]c(N)n4)c3C#N)C(C)(C)C2)o1 | 9% | 1.1 | 1.3 | i | 12 | 10
CCOC(=O)C1CCN(CC(=O)Nc2c(C(=O)OC)[nH]c3ccccc23)CC1 | 9% | 1 | 1.4 | i | 10 | 16
COc1ccc(NC(=O)c2nc[nH]c2C(=O)Nc2ccccc2C)cc1 | 7% | 1.1 | 3.2* | i | 9 | 0
COC(=O)C1=CN(C(C)C)C=C(C(=O)OC)C1c1cc2c(cc1Br)OCO2 | 5% | 1 | 2* | i | 4 | 7
O=c1c2[nH]c3cccc(Cl)c3c2ncn1CCN1CCCCC1 | 4% | 1 | 1.6 | i | 4 | 9
CC1CN(Cc2nc3c(c(=O)n(C)c(=O)n3C)n2Cc2ccc(Cl)cc2)CC(C)O1 (configuration not stated) | 4% | 1 | 1.1 | i | 9 | 3
COc1cc(OC)nc(NC(=O)CSc2nnc(-c3ccccc3)n2C2CCCCC2)n1 | 3% | 1.1 | 1.1 | i | 6 | 4
SMILES | NADH enzymes | A340 absorber | Fluor 339 460 | DPM-DC inhibit | Spn PMK inh | MK inhibit
CNC(=O)c1cc2c(=O)n3cccc(C)c3nc2n(C(C)C)c1=N | 2% | 1.1 | 3.8* | x | 0 | 4
CC(C)(C)NC(=O)C(c1ccccc1F)N(Cc1ccco1)C(=O)c1csnn1 (configuration not stated) | 7% | 1 | 1 | i | 9 | 10
O=C(Nc1ccncc1)c1cc2ccccc2oc1=O | 4% | 1.1 | 1.1 | i | 4 | 9
Nc1c(S(=O)(=O)c2ccccc2)c2nc3ccccc3nc2n1/N=C/c1cccc(O)c1 | 7% | 1.1 | 3.7* | x | 4 | 10
O=C1NC(c2ccncc2)Nc2ccccc21 (configuration not stated) | 7% | 1 | 2.5* | i | 4 | 4
Cc1[nH]nc2c1-c1nc3ccccc3nc1C(C)(C)C2 | 10% | 1.1 | 3.9* | x | 10 | 9
Fc1cccc2sc(Nc3nnc(-c4ccccc4)o3)nc12 | 8% | 1.2 | 4.9* | x | 11 | 4
CCOC(=O)c1[nH]c2ccccc2c1NC(=O)c1ccc(Br)o1 | 20% | 1 | 0.91 | i | 0 | 54*
O=C(c1ccccc1)c1nnc(-c2ccccc2F)o1 | 3% | 1 | 1.1 | i | 0 | 5
CCOC(=O)c1c(C)nc2c(C#N)cnn2c1C | 13% | 1 | 2.4* | i | 2 | 11
Oc1ccccc1-c1nnc(-c2ccc(C(F)(F)F)cc2)o1 | 17% | 1 | 2.5* | i | 22 | 0
COc1ccc(-c2nnc3ccc(SCC(=O)N4CCCC4)nn23)cc1 | 1% | 1.1 | 1.1 | i | 0 | 3
CCOC(=O)C1CCN(C(=O)Cc2ccc(OC)c(OC)c2)CC1 | 8% | 1 | 1.1 | i | 22 | 2
COc1ccc(-c2nnc(Nc3nc4c(OC)cccc4s3)o2)c(OC)c1 | 23% | 1.2 | 2.3* | + | 18 | 2
COc1ccccc1CNC(=O)C1CCCN1S(=O)(=O)c1cccc2cccnc12 (configuration not stated) | 2% | 1.1 | 1.1 | i | 0 | 6
Cc1ccccc1Nc1cc2ccccc2c(=O)[nH]1 | 13% | 1 | 2.8* | x | 4 | 0
O=C(NCc1cccs1)c1cnn2cccnc12 | 6% | 1.1 | 2.1* | i | 0 | 4
CC1CN(c2oc(-c3ccco3)nc2C#N)CC(C)O1 (configuration not stated) | 10% | 1.1 | 3.8* | x | 7 | 13
COc1cc2ccccc2cc1C(=O)Nc1cccnc1 | 0% | 1.1 | 1.3 | i | 0 | 0
COc1ccc(-c2csc(N3CCN(C(=O)c4ccco4)CC3)n2)cc1 | 1% | 1 | 1.1 | i | 0 | 2
CCOC(=O)c1nc(N)c(C(=O)OCC)[nH]1 | 3% | 1.1 | 2.3* | x | 0 | 6
CCCn1c(SCC(=O)NCCc2ccc(Cl)cc2Cl)n[nH]c1=O | 3% | 1 | 1.1 | i | 0 | 10
COc1cc(CN2CCC(C(=O)N3CCN(c4ccccc4F)CC3)CC2)ccc1O | 2% | 1.1 | 1.9 | i | 0 | 6
